Active and inactive are the calls of the source. Unless noted, how the calls were made is not given here.
Assays:
[1] = compound effects on lung adenocarcinoma cell viability – A549, calcein-AM fluorescence, 48 h, basal, profiling panel (AID 1162); settings: higher = more signal; further: test concentration not given here
[2] = compound effects on differentiated 3T3-L1 adipocyte viability – cell-based, 3T3-L1 adipocytes, calcein-AM fluorescence, 48 h, basal, profiling panel (AID 1163); settings: 3T3-L1 adipocytes viability, higher = more signal; further: test concentration not given here
[3] = compound effects on hepatocellular carcinoma cell viability – HepG2, calcein-AM fluorescence, 48 h, basal, profiling panel (AID 1164); settings: higher = more signal; further: test concentration not given here
[4] = compound effects on multiple myeloma cell viability – MM1S, calcein-AM fluorescence, 48 h, basal, profiling panel (AID 1165); settings: higher = more signal;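 further: viability of MM1S multiple myeloma cells under basal unstimulated conditions; test concentration not given here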
[5] = calcein-AM signal in unstimulated myeloma cells – cell-based, calcein-AM fluorescence, 48 h, PK04 Diversity Set, profiling panel (AID 1166); settings: RPMI8226 myeloma viability, higher = more signal;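 further: cells grown under basal conditions without added stimulus; test concentration not given here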
[6] = JC-1 mitochondrial signal, unstimulated HepG2 cells – cell-based, JC-1 fluorescence, 24 h, 100 nL compound, profiling panel (AID 1167); settings: HepG2 mitochondrial potential, higher = more signal; further: test concentration not given here
[7] = JC-1 mitochondrial signal, unstimulated adipocytes – cell-based, JC-1 fluorescence, 3T3-L1 adipocytes, 24 h, 100 nL compound, profiling panel (AID 1168); settings: JC-1 mitochondrial fluorescence, higher = more signal, called active from +8 up or from −8 down; further: test concentration not given here
[8] = JC-1 mitochondrial signal, unstimulated myeloma cells – cell-based, JC-1 fluorescence, RPMI8226, 24 h, 100 nL compound, profiling panel (AID 1169); settings: JC-1 mitochondrial potential fluorescence, higher = more signal; further: test concentration not given here
[9] = JC-1 mitochondrial signal, unstimulated MM1S myeloma – cell-based, JC-1 fluorescence, 24 h, 100 nL compound, profiling panel (AID 1170); settings: MM1S mitochondrial potential, higher = more signal; further: test concentration not given here
[10] = resazurin metabolic signal in A549 cells – cell-based, resazurin fluorescence, 24 h, PK04 Diversity Set, profiling panel (AID 1171); settings: A549 viability, higher = more signal, called active from +8 up or from −8 down; further: test concentration not given here
[11] = resazurin metabolic signal in HepG2 cells – cell-based, resazurin fluorescence, 24 h, PK04 Diversity Set, profiling panel (AID 1172); settings: HepG2 viability, higher = more signal; further: test concentration not given here
[12] = budding yeast growth changes without added modifier – OD600, strain BY4716, 24 h, basal condition, primary screen (AID 1173); settings: S. cerevisiae BY4716 growth, OD600, 24 h; higher = more signal, called active from +8 up or from −8 down
[13] = viability profiling in MM1S myeloma cells – cell-based, resazurin fluorescence, basal, 24 h, PK04 Diversity Set, profiling panel (AID 1174); settings: higher = more signal, called active from +8 up or from −8 down; further: test concentration not given here
[14] = biological target: Dihydroorotate dehydrogenase (quinone), mitochondrial (Plasmodium falciparum (isolate 3D7)) (UniProt Q08210); experiment: inhibition of P. falciparum DHODH – biochemical, C-terminal His tag, absorbance 600 nm, primary screen (AID 1175); settings: PfDHODH enzyme, DCIP absorbance 600 nm; higher = more signal, called active from +8 up or from −8 down;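 further: recombinant parasite enzyme with a five histidine tag at its C terminus; test concentration not given here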
[15] = inhibition of PAO1 biofilm formation – strain PAO1, LB-PBS medium, absorbance 600 nm, primary screen (AID 1176); further: test concentration not given here; settings: P. aeruginosa PAO1 growth/biofilm, A600, 12 h; higher = more signal
[16] = growth modulation of vineyard yeast isolate – strain RM11-1a, OD600, basal, 24 h, primary screen (AID 1177);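 further: cultures grown under basal conditions with no added stressor; test concentration not given here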; settings: S. cerevisiae RM11-1a growth, OD600, 24 h; higher = more signal, called active from +8 up or from −8 down
[17] = growth of efflux-deficient E. coli DRC39 – strain DRC39, OD650, 24 h, E. coli filamentation inducers, primary screen (AID 1178);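 further: growth measured as culture turbidity by optical density at 650 nm; test concentration not given here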; settings: E. coli DRC39 acrAB, higher = more signal, called active from +8 up or from −8 down
[18] = growth of efflux-deficient E. coli DRC39 – strain DRC39, OD650, 48 h, E. coli filamentation inducers, primary screen (AID 1179);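 further: screen aims at cell division blockers that make cells filament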; settings: E. coli DRC39 delta-acrAB growth, higher = more signal, called active from +8 up or from −8 down
[19] = viability profiling in RPMI8226 myeloma cells – cell-based, resazurin fluorescence, basal, 24 h, PK04 Diversity Set, profiling panel (AID 1180); settings: higher = more signal;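 further: RPMI8826 multiple myeloma cell line at 5000 cells per well; test concentration not given here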
[20] = biological target: E3 ubiquitin-protein ligase XIAP (Homo sapiens) (UniProt P98170); experiment: small molecules binding XIAP protein – biophysical, small-molecule microarray, fluorescence 635 nm, primary screen (AID 1181); settings: higher = more signal;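 further: score merges 667 nm emission and signal to noise over triplicate slides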
Chain of E3 ubiquitin-protein ligase XIAP (Homo sapiens) (P98170 whole entry, looked up): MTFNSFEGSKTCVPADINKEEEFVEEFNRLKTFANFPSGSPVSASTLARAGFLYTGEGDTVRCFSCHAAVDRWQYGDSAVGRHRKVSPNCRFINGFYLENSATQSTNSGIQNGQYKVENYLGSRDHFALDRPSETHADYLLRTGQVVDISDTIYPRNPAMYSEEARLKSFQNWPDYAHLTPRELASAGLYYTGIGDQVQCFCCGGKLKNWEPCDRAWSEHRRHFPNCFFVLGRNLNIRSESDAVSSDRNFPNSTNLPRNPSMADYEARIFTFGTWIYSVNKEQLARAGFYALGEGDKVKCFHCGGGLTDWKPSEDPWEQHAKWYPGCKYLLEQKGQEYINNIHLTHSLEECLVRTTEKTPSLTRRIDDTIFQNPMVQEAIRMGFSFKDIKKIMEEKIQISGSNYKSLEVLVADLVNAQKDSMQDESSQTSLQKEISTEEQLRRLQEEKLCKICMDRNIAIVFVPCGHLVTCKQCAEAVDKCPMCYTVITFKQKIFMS

Chain of Dihydroorotate dehydrogenase (quinone), mitochondrial (Plasmodium falciparum (isolate 3D7)) (Q08210 whole entry, looked up): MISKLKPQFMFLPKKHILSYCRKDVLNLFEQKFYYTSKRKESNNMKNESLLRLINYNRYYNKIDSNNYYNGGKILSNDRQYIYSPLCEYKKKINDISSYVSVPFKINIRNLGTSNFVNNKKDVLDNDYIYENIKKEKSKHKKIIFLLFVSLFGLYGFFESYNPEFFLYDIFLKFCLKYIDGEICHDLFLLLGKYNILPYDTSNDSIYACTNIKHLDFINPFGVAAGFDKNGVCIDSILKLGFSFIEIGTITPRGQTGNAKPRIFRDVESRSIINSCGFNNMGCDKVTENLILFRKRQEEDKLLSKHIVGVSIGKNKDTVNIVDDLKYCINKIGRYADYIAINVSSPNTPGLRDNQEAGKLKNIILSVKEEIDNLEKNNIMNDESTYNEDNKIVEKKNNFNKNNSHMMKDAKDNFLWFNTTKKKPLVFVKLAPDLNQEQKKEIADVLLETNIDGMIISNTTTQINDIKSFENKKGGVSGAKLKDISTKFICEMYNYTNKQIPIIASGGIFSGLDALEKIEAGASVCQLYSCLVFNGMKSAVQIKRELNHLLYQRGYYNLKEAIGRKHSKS

SMILES	z-score [1]	z-score [2]	z-score [3]	z-score [4]	z-score [5]	z-score [6]	z-score [7]	z-score [8]	z-score [9]	z-score [10]	z-score [11]	z-score [12]	z-score [13]	composite z-score [14]	z-score [15]	z-score [16]	z-score [17]	z-score [18]	z-score [19]	composite z-score [20]
Cc1ccccc1C(O)C1C=CC2C(=O)N(C)C(=O)C2N1Nc1ccc([N+](=O)[O-])cc1[N+](=O)[O-] (stereo not given)	0.544	-0.729	0.839	-1.04	-0.582	-1.57	-1.15 (inactive)	-0.0251	-1.09	-0.372 (inactive)	-0.138	1.09 (inactive)	-0.729 (inactive)	-0.286 (inactive)	0.186 (inactive)	0.446 (inactive)	-0.456 (inactive)	-0.401 (inactive)	-0.963	-0.0172
CC(C)(C)OC(=O)CC[C@]1(C(=O)N2CCCCC2)N=C(c2ccc(OCCCO)cc2)O[C@H]1c1ccccc1CN=[N+]=[N-]	1.1	0.876	1.58	-2.99	-2.01	2.46	0.67 (inactive)	-0.983	0.358	-1.35 (inactive)	-0.725	-0.451 (inactive)	0.0183 (inactive)	-0.625 (inactive)	0.618 (inactive)	-0.391 (inactive)	2.41 (inactive)	2.39 (inactive)	-0.357	0.0346
C=CCOC(=O)[C@@H]1[C@H]2C(=O)O[C@H](c3ccccc3)[C@H](c3ccccc3)N2[C@H](c2ccc(OCCOC(=O)[C@@H]3C[C@@H]4C(=O)N5CCC[C@H]5C(=O)N4[C@@H]3c3cccc(OCCO)c3)cc2)[C@@]12C(=O)Nc1ccc(I)cc12	-0.283	0.584	-1.27	-0.16	0.583	-0.853	0.272 (inactive)	-0.661	-0.984	0.592 (inactive)	0.586	1.53 (inactive)	0.356 (inactive)	-0.652 (inactive)	1.69 (inactive)	2.07 (inactive)	0.132 (inactive)	-0.63 (inactive)	0.281	-0.224
CC(C)(C)OC(=O)CC[C@@]1(C(=O)N2CCCCC2)N=C(c2ccc(OCCCO)cc2)O[C@@H]1c1ccccc1N=[N+]=[N-]	0.611	-0.351	0.733	-0.993	-2.16	1.52	3.17 (inactive)	-1.1	-0.993	-0.328 (inactive)	-0.254	0.601 (inactive)	-1.73 (inactive)	0.27 (inactive)	-0.279 (inactive)	0.879 (inactive)	0.264 (inactive)	1.36 (inactive)	-0.408	-0.0474
OCCCC1=CC(c2cccs2)N(Cc2cccc(OC(F)(F)F)c2)CC1 (stereo not given)	-0.686	-0.777	-1.13	-3.3	-3.79	-1.24	-1.13 (inactive)	-0.733	0.478	0.397 (inactive)	-0.505	-4.17 (inactive)	-0.656 (inactive)	-1.3 (inactive)	-0.341 (inactive)	-0.54 (inactive)	0.0886 (inactive)	-0.573 (inactive)	-0.175	0.282
O=C1O[C@H](c2ccccc2)[C@H](c2ccccc2)N2[C@H]1[C@@H](C(=O)N1CCCCCCC1)[C@]1(C(=O)Nc3ccc(C#CCCO)cc31)[C@H]2c1ccc(OCCO)cc1	-0.84	0.162	0.409	-0.276	-0.105	-0.0749	-0.962 (inactive)	-0.737	-0.919	1.93 (inactive)	1.08	0.905 (inactive)	0.332 (inactive)	0.521 (inactive)	0.0568 (inactive)	-0.0365 (inactive)	0.136 (inactive)	-0.656 (inactive)	0.543	2.52
CCCCC=C[C@@H](NC(=O)CCc1ccccc1)c1ccccc1	-2.48	-0.346	-3.43	-3.31	-4.71	-3.88	-0.775 (inactive)	-0.85	-1.74	-1.3 (inactive)	-1.61	0.927 (inactive)	-2.09 (inactive)	-0.739 (inactive)	1.16 (inactive)	0.929 (inactive)	-0.0955 (inactive)	-0.169 (inactive)	-3.6	-0.154
COCC1=C([C@H](O)CCc2ccccc2)[C@H](CO)[C@@H]2C(=O)N(C)C(=O)[C@@H]2C1	0.803	-0.473	0.693	0.347	-0.243	0.618	-0.368 (inactive)	0.442	0.341	-0.515 (inactive)	-0.548	-1.66 (inactive)	0.244 (inactive)	-0.0291 (inactive)	0.908 (inactive)	0.1 (inactive)	2.16 (inactive)	1.65 (inactive)	0.544	-0.353

From PubChem BioAssay
